Article PMC5540273 (PLoS ONE, 2017)

system: DDR1; details: concentration: 1 μM, replicates: in singlicate; n = 1
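Further: KINOMEscan kinase panel screen.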

**Q.** How did the “%Inh” value turn out when COc1cc2ncnc(Nc3cccc(Br)c3)c2cc1OC.Cl [GI230329] was run?
**A.** 63%

**Q.** For CS(=O)(=O)CCNCc1nc(-c2ccc3ncnc(Nc4ccc(OCc5ccccc5)c(Cl)c4)c3c2)cs1.Cl [GW582764], which “%Inh” value is on record?
**A.** 99.8%

**Q.** Which “%Inh” value does the source give for COc1ccc2cc(-c3nc(-c4ccccc4C(C)C)[nH]c3-c3ccncc3)ccc2c1 [SB-660566] here?
**A.** 90.5%

**Q.** For COc1ccc(Nc2nccc(N3CCC(NC(=O)C(C)c4ccc(Cl)cc4)CC3)n2)cc1 (stereo not shown) [GSK1379812], which “%Inh” value is on record?
**A.** 0%

**Q.** With Cc1ccccc1-c1cc(-c2c[nH]nc2-c2ccccn2)ccn1 [GW680061] as the compound, how does the “%Inh” value read?
**A.** 79%

**Q.** How did the “%Inh” value turn out when CC[C@@H]1CO[C@H](C(=O)Nc2ccccc2)CN1c1cc(-c2ccc3c(N)n[nH]c3c2)nc(NC)n1 [GSK2376236] was run?
**A.** 0%

**Q.** O=C1NC(=O)C(c2ccc(Cl)cc2)=C1Nc1cccc(Cl)c1 [SB-317651] was tested. Which “%Inh” value did it give?
**A.** 0%

**Q.** For Cc1c(Cn2c3ccccc3n3c(=O)cc(N4CCOCC4)nc23)cccc1C(F)(F)F [GSK2306394], which “%Inh” value is on record?
**A.** 19%

**Q.** With Cc1ccc(NC(=O)Nc2ccccc2F)cc1-c1ccc(C(=O)Nc2ccncc2)cc1 [GSK1398477] as the compound, how does the “%Inh” value read?
**A.** 97%

**Q.** With O=c1cc(N2CCOCC2)nc2n(Cc3cccc(Cl)c3Cl)c3ccccc3n12 [GSK2299009] as the compound, how does the “%Inh” value read?
**A.** 22%

**Q.** How did the “%Inh” value turn out when CC(=O)c1c(C)c2cnc(Nc3ccn(C)n3)nc2n(C2CCCC2)c1=O was run?
**A.** 0%

**Q.** How did the “%Inh” value turn out when COc1cccc(CNC(=O)NC2CCN(c3ccnc(Nc4ccc(F)cc4)n3)C2)c1 (stereo not shown) [GSK1379723] was run?
**A.** 7%

**Q.** CC(=O)c1c(C)c2cnc(Nc3ccc(N4CCNCC4)cn3)nc2n(C2CCCC2)c1=O was tested. Which “%Inh” value did it give?
**A.** 0%

**Q.** Which “%Inh” value does the source give for COc1cccc(C2=C(Nc3cc(Cl)c(O)c(Cl)c3)C(=O)NC2=O)c1 [SB-390767] here?
**A.** 96.1%

**Q.** How did the “%Inh” value turn out when Cc1ccccc1Cn1ccn2c(=O)cc(N3CCOCC3)nc12 [GSK2269905] was run?
**A.** 0%

**Q.** Which “%Inh” value does the source give for Fc1ccc(-c2nn3cccc(F)c3c2-c2ccncc2)cc1 [GW475620] here?
**A.** 47%

**Q.** For Cc1nccc(-c2c(-c3ccc(F)cc3)ncn2CCCN2CCOCC2)n1.Cl [SB-282975], which “%Inh” value is on record?
**A.** 0%

**Q.** Cc1cccc2c(-c3ccncn3)c(-c3ccc(F)cc3)nn12 [GW515532] was tested. Which “%Inh” value did it give?
**A.** 43%

**Q.** How did the “%Inh” value turn out when COc1ccc(Nc2nccc(NCCNC(=O)Nc3cc(C)ccc3C)n2)cc1 [GSK1379899] was run?
**A.** 9%

**Q.** With Nc1nccc(-c2c(-c3ccc(F)cc3)ncn2C2CCN(Cc3ccccc3)CC2)n1 [SB-219980] as the compound, how does the “%Inh” value read?
**A.** 86%

**Q.** How did the “%Inh” value turn out when CS(=O)(=O)Cc1ccc(Nc2nccc(-c3c(-c4cccc(NC(=O)C5CCCCC5)c4)nn4ncccc34)n2)cc1 [GSK350559] was run?
**A.** 96.6%

**Q.** With Cc1ccc(NC(=O)Nc2ccc(Cl)c(C(F)(F)F)c2)cc1-c1ccc(C(=O)Nc2ccncc2)cc1 [GSK1398470] as the compound, how does the “%Inh” value read?
**A.** 97.3%

**Q.** For O=c1cc(N2CCOCC2)nc2n(Cc3ccccc3F)ccn12 [GSK2297428], which “%Inh” value is on record?
**A.** 10%

**Q.** Which “%Inh” value does the source give for O=C(Nc1n[nH]c2nc(-c3ccco3)c(Br)cc12)C1CCN(Cc2ccccc2)C1.O=C(O)[C@H](O)[C@@H](O)C(=O)O (stereo not shown) [SB-742034] here?
**A.** 0%

**Q.** For CCn1c(-c2c(N)noc2C)nc2cnccc21 [SB-737856], which “%Inh” value is on record?
**A.** 0%

**Q.** Cn1cnc2c(N)ncnc21 [SKF-97623] was tested. Which “%Inh” value did it give?
**A.** 0%

**Q.** With O=C(Nc1n[nH]c2cc(-c3ccsc3)ccc12)C1CC1 [SB-732932] as the compound, how does the “%Inh” value read?
**A.** 0%

**Q.** With CN1c2ccc(-c3ccc(C(N)=O)cc3)cc2-c2[nH]ncc2S1(=O)=O as the compound, how does the “%Inh” value read?
**A.** 0%

**Q.** How did the “%Inh” value turn out when Cl.Cl.Cl.N#Cc1ccc(CCNc2nccc(-c3cccc(CN4CCNCC4)c3)n2)cc1 [GSK2137462] was run?
**A.** 0%

**Q.** For Cn1cncc1C(=O)NC1CCN(c2ccnc(Nc3ccc(F)cc3)n2)C1 (stereo not shown) [GSK1379717], which “%Inh” value is on record?
**A.** 7%

**Q.** CS(=O)(=O)CCNCc1nc(-c2ccc3ncnc(Nc4ccc5c(cnn5Cc5ccccc5)c4)c3c2)cs1.Cl.Cl [GW569716] was tested. Which “%Inh” value did it give?
**A.** 0%

**Q.** CNCc1ccc2nc(NC(=O)c3ccc(C(C)(C)C)cc3)cn2c1 was tested. Which “%Inh” value did it give?
**A.** 9%

**Q.** CNc1cc(-c2ccc3c(N)n[nH]c3c2)nc(N)n1 [GSK2224810] was tested. Which “%Inh” value did it give?
**A.** 0%

**Q.** For CNc1nc(-c2ccc3c(N)n[nH]c3c2)cc(N2C[C@@H](C(=O)Nc3ccccc3)CC[C@H]2C)n1 [GSK2298859], which “%Inh” value is on record?
**A.** 6%

**Q.** COc1ccc(Nc2nccc(N3CCC(NC(=O)c4cc5ccccc5s4)C3)n2)cc1 (stereo not shown) [GSK1379738] was tested. Which “%Inh” value did it give?
**A.** 80%

**Q.** COc1ccc(CSc2nnc(-c3ccc4nccn4c3)o2)cc1C(F)(F)F was tested. Which “%Inh” value did it give?
**A.** 13%

system: DDR2; details: concentration: 1 μM, replicates: in singlicate; n = 1

**Q.** With COc1cc2ncnc(Nc3cccc(Br)c3)c2cc1OC.Cl [GI230329] as the compound, how does the “%Inh” value read?
**A.** 43%

**Q.** With CS(=O)(=O)CCNCc1nc(-c2ccc3ncnc(Nc4ccc(OCc5ccccc5)c(Cl)c4)c3c2)cs1.Cl [GW582764] as the compound, how does the “%Inh” value read?
**A.** 40%

**Q.** Which “%Inh” value does the source give for COc1ccc2cc(-c3nc(-c4ccccc4C(C)C)[nH]c3-c3ccncc3)ccc2c1 [SB-660566] here?
**A.** 6%

**Q.** For COc1ccc(Nc2nccc(N3CCC(NC(=O)C(C)c4ccc(Cl)cc4)CC3)n2)cc1 (stereo not shown) [GSK1379812], which “%Inh” value is on record?
**A.** 4%

**Q.** For Cc1ccccc1-c1cc(-c2c[nH]nc2-c2ccccn2)ccn1 [GW680061], which “%Inh” value is on record?
**A.** 5%

**Q.** CC[C@@H]1CO[C@H](C(=O)Nc2ccccc2)CN1c1cc(-c2ccc3c(N)n[nH]c3c2)nc(NC)n1 [GSK2376236] was tested. Which “%Inh” value did it give?
**A.** 11%

**Q.** How did the “%Inh” value turn out when O=C1NC(=O)C(c2ccc(Cl)cc2)=C1Nc1cccc(Cl)c1 [SB-317651] was run?
**A.** 16%

**Q.** Which “%Inh” value does the source give for Cc1c(Cn2c3ccccc3n3c(=O)cc(N4CCOCC4)nc23)cccc1C(F)(F)F [GSK2306394] here?
**A.** 0%

**Q.** Which “%Inh” value does the source give for Cc1ccc(NC(=O)Nc2ccccc2F)cc1-c1ccc(C(=O)Nc2ccncc2)cc1 [GSK1398477] here?
**A.** 55%

**Q.** How did the “%Inh” value turn out when O=c1cc(N2CCOCC2)nc2n(Cc3cccc(Cl)c3Cl)c3ccccc3n12 [GSK2299009] was run?
**A.** 0%

**Q.** How did the “%Inh” value turn out when CC(=O)c1c(C)c2cnc(Nc3ccn(C)n3)nc2n(C2CCCC2)c1=O was run?
**A.** 0%

**Q.** How did the “%Inh” value turn out when COc1cccc(CNC(=O)NC2CCN(c3ccnc(Nc4ccc(F)cc4)n3)C2)c1 (stereo not shown) [GSK1379723] was run?
**A.** 0%

**Q.** CC(=O)c1c(C)c2cnc(Nc3ccc(N4CCNCC4)cn3)nc2n(C2CCCC2)c1=O was tested. Which “%Inh” value did it give?
**A.** 0%

**Q.** COc1cccc(C2=C(Nc3cc(Cl)c(O)c(Cl)c3)C(=O)NC2=O)c1 [SB-390767] was tested. Which “%Inh” value did it give?
**A.** 18%

**Q.** For Cc1ccccc1Cn1ccn2c(=O)cc(N3CCOCC3)nc12 [GSK2269905], which “%Inh” value is on record?
**A.** 0%

**Q.** Which “%Inh” value does the source give for Fc1ccc(-c2nn3cccc(F)c3c2-c2ccncc2)cc1 [GW475620] here?
**A.** 39%

**Q.** How did the “%Inh” value turn out when Cc1nccc(-c2c(-c3ccc(F)cc3)ncn2CCCN2CCOCC2)n1.Cl [SB-282975] was run?
**A.** 0%

**Q.** For Cc1cccc2c(-c3ccncn3)c(-c3ccc(F)cc3)nn12 [GW515532], which “%Inh” value is on record?
**A.** 16%

**Q.** With COc1ccc(Nc2nccc(NCCNC(=O)Nc3cc(C)ccc3C)n2)cc1 [GSK1379899] as the compound, how does the “%Inh” value read?
**A.** 0%

**Q.** How did the “%Inh” value turn out when Nc1nccc(-c2c(-c3ccc(F)cc3)ncn2C2CCN(Cc3ccccc3)CC2)n1 [SB-219980] was run?
**A.** 74%

**Q.** With CS(=O)(=O)Cc1ccc(Nc2nccc(-c3c(-c4cccc(NC(=O)C5CCCCC5)c4)nn4ncccc34)n2)cc1 [GSK350559] as the compound, how does the “%Inh” value read?
**A.** 54%

**Q.** How did the “%Inh” value turn out when Cc1ccc(NC(=O)Nc2ccc(Cl)c(C(F)(F)F)c2)cc1-c1ccc(C(=O)Nc2ccncc2)cc1 [GSK1398470] was run?
**A.** 63%

**Q.** For O=c1cc(N2CCOCC2)nc2n(Cc3ccccc3F)ccn12 [GSK2297428], which “%Inh” value is on record?
**A.** 0%

**Q.** With O=C(Nc1n[nH]c2nc(-c3ccco3)c(Br)cc12)C1CCN(Cc2ccccc2)C1.O=C(O)[C@H](O)[C@@H](O)C(=O)O (stereo not shown) [SB-742034] as the compound, how does the “%Inh” value read?
**A.** 0%

**Q.** For CCn1c(-c2c(N)noc2C)nc2cnccc21 [SB-737856], which “%Inh” value is on record?
**A.** 0%

**Q.** How did the “%Inh” value turn out when Cn1cnc2c(N)ncnc21 [SKF-97623] was run?
**A.** 30%

**Q.** O=C(Nc1n[nH]c2cc(-c3ccsc3)ccc12)C1CC1 [SB-732932] was tested. Which “%Inh” value did it give?
**A.** 0%

**Q.** CN1c2ccc(-c3ccc(C(N)=O)cc3)cc2-c2[nH]ncc2S1(=O)=O was tested. Which “%Inh” value did it give?
**A.** 28%

**Q.** Which “%Inh” value does the source give for Cl.Cl.Cl.N#Cc1ccc(CCNc2nccc(-c3cccc(CN4CCNCC4)c3)n2)cc1 [GSK2137462] here?
**A.** 0%

**Q.** Which “%Inh” value does the source give for Cn1cncc1C(=O)NC1CCN(c2ccnc(Nc3ccc(F)cc3)n2)C1 (stereo not shown) [GSK1379717] here?
**A.** 0%

**Q.** Which “%Inh” value does the source give for CS(=O)(=O)CCNCc1nc(-c2ccc3ncnc(Nc4ccc5c(cnn5Cc5ccccc5)c4)c3c2)cs1.Cl.Cl [GW569716] here?
**A.** 24%

**Q.** For Cc1cnc(N)c(/C=C/c2cncc(C(=O)NCCc3ccc(Cl)cc3Cl)c2)c1.Cl [GSK190937], which “%Inh” value is on record?
**A.** 79%

**Q.** Which “%Inh” value does the source give for CNCc1ccc2nc(NC(=O)c3ccc(C(C)(C)C)cc3)cn2c1 here?
**A.** 24%

**Q.** How did the “%Inh” value turn out when CNc1cc(-c2ccc3c(N)n[nH]c3c2)nc(N)n1 [GSK2224810] was run?
**A.** 13%

**Q.** Which “%Inh” value does the source give for CNc1nc(-c2ccc3c(N)n[nH]c3c2)cc(N2C[C@@H](C(=O)Nc3ccccc3)CC[C@H]2C)n1 [GSK2298859] here?
**A.** 8%

**Q.** COc1ccc(Nc2nccc(N3CCC(NC(=O)c4cc5ccccc5s4)C3)n2)cc1 (stereo not shown) [GSK1379738] was tested. Which “%Inh” value did it give?
**A.** 23%

**Q.** COc1ccc(CSc2nnc(-c3ccc4nccn4c3)o2)cc1C(F)(F)F was tested. Which “%Inh” value did it give?
**A.** 0%
